Measurements taken from PubChem BioAssay (EPA / NIEHS).
Activity calls are given as the source filed them. How the source made its calls: active means hit-call score of the fitted dose curve at least 0.9, where 1 is the maximum; inconclusive means response in the unintended direction; inactive means score below 0.9.

Molecular target: guinea pig Sigma Receptor, Non-selective Binding, SIGMAR1 (gene 100135589) (UniProt Q60492)
Test: NVS_OR_gSIGMA_NonSelective: NovaScreen (NVS) Nuclear Receptor Binding Assay for guinea pig Sigma Receptor, Non-selective Binding (AID 2283367)
Method: NVS_OR_gSIGMA_NonSelective is a biochemical, single-readout assay that uses extracted gene-proteins from Guinea pig brain membranes in a tissue-based cell-free assay. Measurements were taken 1 hour after chemical dosing in a 48-well plate.NVS_OR_gSIGMA_NonSelective is one of one assay component(s) measured or calculated from the NVS_OR_gSIGMA_NonSelective assay. It is designed to make measurements of radioligand binding, a form of binding reporter, as detected with scintillation counting signals by Filter-based radiodetection technology.Data from the assay component NVS_OR_gSIGMA_NonSelective was analyzed into 1 assay endpoint. This assay endpoint, NVS_OR_gSIGMA_NonSelective, was analyzed in the positive analysis fitting direction relative to DMSO as the negative control and baseline of activity. Using a type of binding reporter, loss-of-signal activity can be used to understand changes in the binding as they relate to the gene Sigmar1. Furthermore, this assay endpoint can be referred to as a primary readout, because the performed assay has only produced 1 assay endpoint. To generalize the intended target to other relatable targets, this assay endpoint is annotated to the misc protein intended target family, where the subfamily is chaperone.
Binding assays used specific radioligands (tritiated, iodinated) with non-radioactive competitive displacement ligands in agonist or antagonist protocols (as indicated) and various reference compounds and inhibitors to titrate specific binding to receptors and transporters. Most enzyme assays (CYPs, kinases, phosphatases, proteases, HDACs) used recombinant protein and specific substrates (fluorescence mostly, some colorimetric and radioactive) and inhibitors, followed by a biochemical separation of substrate and product. All assays for the biochemical HTS were initially run in duplicate at a single concentration (10 uM for CYP450 assays and 25 uM for all others). […] Each assay was run with positive and negative controls, and concurrent controls on every plate. The follow-up (secondary) screen tested active chemical-pairs in concentration series, as well as a few additional assays not tested in the primary screen, some selected negative inactives, and several cases re-run in the concentration series for confirmatory purposes.

guinea pig Sigma Receptor, Non-selective Binding, SIGMAR1 (gene 100135589), sequence (Q60492 whole entry, looked up): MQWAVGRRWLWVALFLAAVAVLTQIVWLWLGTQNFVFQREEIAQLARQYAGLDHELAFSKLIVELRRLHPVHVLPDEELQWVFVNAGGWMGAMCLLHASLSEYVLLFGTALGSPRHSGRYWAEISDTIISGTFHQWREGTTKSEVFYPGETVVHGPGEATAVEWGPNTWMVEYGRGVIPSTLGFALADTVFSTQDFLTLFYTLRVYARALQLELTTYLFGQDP

AC50, active:
CCCCOC(=O)c1ccc(O)cc1 4.2 µM, CN(C)C(=O)C1(N2CCCCC2)CCN(CC[C@@]2(c3ccc(Cl)c(Cl)c3)CN(C(=O)c3ccccc3)CCO2)CC1 6 µM, c1ccc(C[n+]2cccc3ccccc32)cc1 8.14 µM, Cc1occc1C(=O)Nc1ccc(C(=O)N2CCC(F)(F)/C(=C\C(=O)N3CCC(N4CCCCC4)CC3)c3ccccc32)cc1 2.93 µM, CCCCCCCCCCCC[N+](C)(C)C 0.123 µM, CCCCCCCCN(C)CCCCCCCC 0.212 µM, COc1cccc([C@H](O)C2CCN(CCc3ccc(F)cc3)CC2)c1OC 0.29 µM, CCOC(=O)O[C@H](C)OC(=O)c1ccc2c(c1)cc(C(=O)NC1CCN(C(C)C)CC1)n2Cc1cc(-c2ccc(Cl)s2)on1 0.226 µM, COc1cc(C(=O)NC2CCN(C)CC2)ccc1Nc1ncc2c(n1)N(C1CCCC1)CC(F)(F)C(=O)N2C 9.05 µM, COc1ccc2cc(S(=O)(=O)N[C@H](CC(=O)N[C@H](Cc3ccc(CN4[C@H](C)CCC[C@@H]4C)cc3)C(=O)N(C)C(C)C)c3ccc4c(c3)OCO4)ccc2c1 1.74 µM, O=C1CCC(C2CCCCC2)CC1 25 µM, CN(C)c1ccc(C(=C2C=CC(=[N+](C)C)C=C2)c2ccc(N(C)C)cc2)cc1 14.8 µM, NCc1cccc(C2CCN(C(=O)c3ccc(C#Cc4ccccc4F)o3)CC2)c1 13.2 µM, CCN(CC)C(=O)c1cc(S(=O)(=O)Cc2ccccc2)c(N2CCC(c3ccccc3)CC2)cc1N(CC)CCN(C)C 6.21 µM, Clc1cc(Cl)c2c(c1)N=C1CCCCCN1C2 0.542 µM, O=C1c2ccccc2C(=O)N1CCc1noc(-c2ccc(CN3CCCCCC3)s2)n1 6.76 µM
